Laboratory results: PubChem BioAssay (NCATS)
Records with an inconclusive call do not appear. Activity calls are given as the source filed them. Calls come from the whole dose curve; as a rule, active = well fitted cell-killing curve with a large enough effect; inconclusive = small, poorly fitted or top-dose-only effect; inactive = no such curve, though single readings can be large or run the other way.
Potency is the fitted concentration of half-maximal effect.

Assay: qHTS of pediatric cancer cell lines to identify multiple opportunities for drug repurposing: Primary screen for OHS-50 cells (AID 1347103); note: nearly all actives have a fitted effect of over 40% in size
Conditions: OHS-50 osteosarcoma viability, CellTiter-Glo luminescence, 48 h; series mostly up to 57.3 µM; activity change, negative = cytotoxic: at the top concentration
Source text: Drug repurposing or repositioning has been offered as a strategy for drug development in oncology programs. This approach has special potential for childhood cancers and other rare or orphan diseases, where the expected return on new drug development has been a disincentive to pharmaceuticals.
In this project we exploit the poly-pharmacology of drugs to discover new indications via phenotypic screening of a panel of 19 well-characterized cell lines derived from solid tumors seen in children and adolescents. The goal is to identify approved drugs with previously unrecognized anticancer properties that has the potential to reveal new mechanisms and biological processes involved in carcinogenesis or drug resistance. We employed a titration-based paradigm (quantitative high-throughput screening or qHTS), where all compounds were tested at multiple concentrations for their effect on cell viability. Concentration-response curves (CRCs) were derived directly from the primary screen, and both potency and efficacy values were used to identify compounds with robust bioactivity profiles. We screened the NIH Chemical Genomics Center (NCGC) Pharmaceutical Collection (NPC) and Mechanism Interrogation Plate (MIPE) small molecule collections of approved and investigational compounds against these cell lines; and measured metabolically active cells after 48 hours of compound treatment as a proxy for cell viability.
Assay Submitter: Nathalia J. Martinez, National Center for Advancing Translational Sciences, National Institutes of Health, Rockville, MD, USA; email: natalia.martinez@nih.gov
[1] Shen, M et al. Quantitative high-throughput phenotypic screening of pediatric cancer cell lines identifies multiple opportunities for drug repurposing. Oncotarget 2017 Dec 19;9(4):4758-4772. PMID 29435139.
The cells were obtained from University of North Carolina (UNC), Pediatric Preclinical Testing Program (PPT), and Coriell Institute (CI).
qHTS cell viability assay:
Cells were assayed in growth media at a density of 500-1,000 cells/well. Five microliters of cells were dispensed into 1,536-well, white, solid-bottom, TC-treated plates (Greiner Bio One) using a multidrop dispenser and incubated at 37 degrees C, 5% CO2, under a humidified atmosphere for 5 hours. Twenty-three nanoliters of compounds and controls (neutral control DMSO or positive control bortezomib at final concentration of 2.3 µM) were subsequently transferred by Kalypsys pintool. For primary screens, the MIPE collection was tested at 11-point dilutions (final concentrations range from 0.78 nM to 46 µM) and the NPC collection at 8-point dilutions (final concentrations range from 0.59 nM to 46 µM). Compounds tested in follow-up screens were assayed at 11-point dilutions. Cells were incubated for 48 hours, followed by addition of 3 µL of CellTiter-Glo (Promega). After a 15 min incubation at room temperature, samples were analyzed for luminescence intensity using a ViewLux High-throughput CCD imager equipped with clear filters.
With `CC(=O)O[C@H]1C[C@@H]2CC[C@H]3[C@H]4C[C@H]([N+]5(C)CCCCC5)[C@@H](OC(C)=O)[C@@]4(C)CC[C@@H]3[C@@]2(C)C[C@H]1[N+]1(C)CCCCC1` the “activity change, negative = cytotoxic” value was 14.3% (inactive). For `CC(C)C[C@H](NC(=O)CNC(=O)c1cc(Cl)ccc1Cl)B1OC(=O)CC(CC(=O)O)(C(=O)O)O1` (stereo not given in full), the Potency was 0.193 µM (active). For `CS[C@H]1SC[C@@H]2C(=O)N(C)[C@H](C(C)C)C(=O)OC[C@H](NC(=O)c3cnc4ccccc4n3)C(=O)N[C@H](C)C(=O)N(C)[C@@H]1C(=O)N(C)[C@H](C(C)C)C(=O)OC[C@H](NC(=O)c1cnc3ccccc3n1)C(=O)N[C@H](C)C(=O)N2C`, the Potency was 0.0122 µM (active). With `CC[C@]12C=CCN3CC[C@@]4(c5cc([C@@]6(C(=O)OC)C[C@H]7C[C@@H](C(C)(F)F)CN(Cc8c6[nH]c6ccccc86)C7)c(OC)cc5N(C)[C@H]4[C@@](O)(C(=O)OC)[C@H]1OC(C)=O)[C@@H]32` the Potency was 0.0193 µM (active). For `CN(C)CC(=O)N1CCC(c2ccc(NC(=O)c3ncc(C#N)[nH]3)c(C3=CCCCC3)c2)CC1`, the Potency was 13.7 µM (active). For `COc1ccc2c(c1OC)C(=O)OC2[C@H]1c2c(cc3c(c2OC)OCO3)CCN1C` (stereo not given in full), the Potency was 0.137 µM (active). For `Nc1nc(N)c2nc(-c3cccc(O)c3)c(-c3cccc(O)c3)nc2n1`, the Potency was 19.3 µM (active). In the case of `CNC(=O)c1cccc(-c2ccc3c(N4CCOC[C@H]4C)nc(N4CCOC[C@H]4C)nc3n2)c1`, the Potency is reported as 0.0685 µM (active). In the case of `c1coc(CNc2ncnc3nc[nH]c23)c1`, the “activity change, negative = cytotoxic” value is reported as -5.56% (inactive). In the case of `CC(Oc1ccc(O)cc1)(P(=O)(O)O)P(=O)(O)O`, the “activity change, negative = cytotoxic” value is reported as -7.68% (inactive). For `CCOc1cc2ncc(C#N)c(Nc3ccc(OCc4ccccn4)c(Cl)c3)c2cc1NC(=O)C=CCN(C)C`, the Potency was 0.863 µM (active). In the case of `O=C1NCCc2[nH]c(-c3ccncc3)cc21`, the Potency is reported as 2.43 µM (active). In the case of `C[C@H]1COc2c(N3CCN(C)CC3)c(F)cc3c(=O)c(C(=O)O)cn1c23`, the “activity change, negative = cytotoxic” value is reported as 122% (inactive). In the case of `CC(C)[C@H](CO)Nc1nc(Nc2cccc(Cl)c2)c2ncn(C(C)C)c2n1`, the Potency is reported as 13.7 µM (active). With `CC(=O)O[C@H]1C[C@@H]2CC[C@H]3[C@H]4C[C@H]([N+]5(C)CCCCC5)[C@@H](OC(C)=O)[C@@]4(C)CC[C@@H]3[C@@]2(C)C[C@H]1N1CCCCC1` the “activity change, negative = cytotoxic” value was 24.2% (inactive). In the case of `CCc1cc(C(C)=NOCc2ccc(C3CCCCC3)c(C(F)(F)F)c2)ccc1CN1CC(C(=O)O)C1`, the Potency is reported as 8.63 µM (active). For `COc1cc([C@@H]2c3cc4c(cc3[C@@H](O[C@@H]3O[C@@H]5CO[C@@H](c6cccs6)O[C@@H]5[C@H](O)[C@@H]3O)[C@H]3COC(=O)[C@H]23)OCO4)cc(OC)c1O`, the Potency was 0.485 µM (active). With `N#CNC(=NCCCCCCOc1ccc(Cl)cc1)Nc1ccncc1` the Potency was 21.7 µM (active). With `COc1cc(C=CC(=O)CC(=O)C=Cc2ccc(O)c(OC)c2)ccc1O` the Potency was 39.5 µM (active). In the case of `C=CC(=O)Nc1cccc(Nc2nc(NC3CCC(N(C)C)CC3)nc3c2ncn3C(C)C)c1` (stereo not given), the Potency is reported as 0.0385 µM (active). With `O=C(O)CCCCCC(=O)NN=C1CCCC1` the “activity change, negative = cytotoxic” value was -5.21% (inactive). In the case of `C[C@@H]1CC[C@@]2(OC1)OC1CC3C4CC=C5CC(O)CCC5(C)C4CCC3(C)C1[C@@H]2C` (stereo not given in full), the “activity change, negative = cytotoxic” value is reported as 12.8% (inactive). For `CC(C=CC1=C(C)CCCC1(C)C)=CC=CC(C)=CC(=O)Nc1ccc(O)cc1`, the Potency was 17.7 µM (active). For `CCNC(=O)c1cc2c(-c3cc(OCCN4CCCC4)c(Cl)cc3Cl)nc(N)nc2s1`, the Potency was 3.85 µM (active). For `CC(N[C@H]1CCCC[C@H]1NC(=O)c1ccc(Cl)cc1)c1cccc2ccccc12` (stereo not given in full), the Potency was 6.11 µM (active). For `NC(=O)N1CCC(CC(=O)N2CCC([C@H]3c4ncc(Br)cc4CCc4cc(Cl)cc(Br)c43)CC2)CC1`, the Potency was 8.63 µM (active). With `C=CCNC1=C2C[C@@H](C)C[C@H](OC)[C@@H](O)[C@@H](C)C=C(C)[C@H](OC(N)=O)[C@@H](OC)C=CC=C(C)C(=O)NC(=CC1=O)C2=O` the Potency was 1.22 µM (active). For `Cn1cnc2c(F)c(Nc3ccc(Br)cc3F)c(C(=O)NOCCO)cc21`, the “activity change, negative = cytotoxic” value was 4.39% (inactive). For `C=C1CCC2[C@](C)(CO)C(O)CC[C@]2(C)C1CC=C1C(=O)OCC1O` (stereo not given in full), the “activity change, negative = cytotoxic” value was 9.36% [at 116 µM] (inactive). With `O=C1NC(O)CCN1[C@@H]1O[C@H](CO)[C@H](O)[C@H]1O` (stereo not given in full) the “activity change, negative = cytotoxic” value was -5.48% (inactive). With `CC1(C)O[C@@H]2C[C@H]3[C@@H]4CCC5=CC(=O)C=C[C@]5(C)[C@@H]4[C@@H](O)C[C@]3(C)[C@]2(C(=O)CO)O1` the “activity change, negative = cytotoxic” value was -11.1% (inactive). In the case of `CCCNC(=O)[C@H]1O[C@H]1C(=O)N[C@H](C(=O)N1CCC[C@@H]1C(=O)OC)C(C)CC` (stereo not given in full), the Potency is reported as 17.2 µM (active). In the case of `C[C@@]12C(=O)OC(=O)[C@@]1(C)C1CCC2O1`, the Potency is reported as 2.43 µM (active). With `CCOC(=O)N1CCN([N+]([O-])=NOc2ccc([N+](=O)[O-])cc2C#N)CC1` the Potency was 3.43 µM (active). In the case of `CC(C)c1cnn2c(NCc3ccccc3)cc(NCCCCCCN)nc12`, the Potency is reported as 21.7 µM (active). In the case of `COC1=C(OC)C(=O)C(CC=C(C)CCC=C(C)CCC=C(C)CCC=C(C)CCC=C(C)CCC=C(C)CCC=C(C)CCC=C(C)CCC=C(C)CCC=C(C)C)=C(C)C1=O`, the “activity change, negative = cytotoxic” value is reported as 12% (inactive). For `CC1(C)[C@H](O[C@H]2O[C@H](C(=O)O)[C@@H](O)[C@H](O)[C@H]2O[C@@H]2O[C@H](C(=O)O)[C@@H](O)[C@H](O)[C@H]2O)CC[C@@]2(C)[C@H]1CC[C@]1(C)[C@H]2C(=O)C=C2[C@H]3C[C@@](C)(C(=O)O)CC[C@]3(C)CC[C@]21C`, the “activity change, negative = cytotoxic” value was 25.5% (inactive). For `CS(=O)(=O)N1CCc2c(-c3cnc(N)nc3)nc(N3CCOCC3)nc21`, the Potency was 0.0544 µM (active). With `CC(=O)OC[C@@H]1O[C@@H](n2ccc(=O)[nH]c2=O)[C@H](OC(C)=O)[C@H]1OC(C)=O` the “activity change, negative = cytotoxic” value was -3.56% (inactive). In the case of `CCOC(=O)N1CCN([N+]([O-])=NOc2ccc([N+](=O)[O-])cc2[N+](=O)[O-])CC1`, the Potency is reported as 13.7 µM (active).
